Values without a mark were called inactive. Active and inactive are the calls of the source. The call rests on the fitted dose curve; in most records, active means well fitted curve in the direction sought with a large enough effect in the repeat runs; inconclusive means weak or mixed curves; inactive means flat fitted curve, though single readings scatter.
On the % scale 0 is the no-effect control and ±100 the full control effect.

A short description of the assay: qHTS assay to test for compound auto fluorescence at 535 nm (green) in HEK293 cells (AID 720680). Conditions: green autofluorescence 485/535 nm; series mostly up to 91.3 µM. The source says: U.S. Tox21 Program National Center for Advancing Translational Sciences [NCATS] NIH Chemical Genomics Center [NCGC] U.S. Environmental Protection Agency [EPA] National Institutes of Environmental Health Sciences [NIEHS] National Toxicology Program [NTP] U.S. Food and Drug Administration [FDA] Tox21 Assay Overview: Compound auto fluorescence often interferes with screening of the compound library against various biological targets and signaling pathways. Some of these compounds may have fluorophoric properties. Such properties may interfere with the assay outputs resulting in false positives and/or negatives. To decrease such complications and ensure the compound activities are relevant in terms of biological response, the Tox21 10K compound library was screened for auto fluorescence. From the fluorophores used as reporter signals in our screening assays, the auto fluorescence equivalencies of compounds against three fluorophores have been evaluated: Triamterene, Fluorescein and Rose Bengal sodium for blue, green and red fluorescence, respectively. The fluorescence intensities were measured using Excitation/Emission wavelengths at 405/460nm, 485/535nm and 540/590nm for blue, green and red labels, respectively. This assay includes the green fluorescence data.
Tox21 Assay Protocol Summary: 2,000 HEK293 cells in 5 uL of culture medium containing 10% dialyzed FBS per well were dispensed into black wall/clear bottom 1536-well plates using a Multidrop Combi Dispenser (Thermo Scientific). The assay plates were incubated for 4-5 hr at 37C to allow cell attachment to the well bottom, followed by the transfer of 23 nL compound or DMSO vehicle by a pintool work station (Kalypsys, San Diego, CA). After the assay plates were incubated overnight at 37C and 5% CO2, fluorescence intensities in the assay plates were measured by an Envision (PerkinElmer, Shelton, CT) plate reader using three labels for measuring blue, green and red fluorescence at […] 460, 535 and 590nm respectively.
(In general: In qHTS, concentration-response curves come from the screen itself.)
As to `CCOc1ccc2nc3cc(N)ccc3c(N)c2c1`, the result was inactive. For `N#CSc1ccc(N)c([N+](=O)[O-])c1`, the compound was called inactive. Take `CCOC(=O)O[C@]1(C(=O)OCCl)CC[C@H]2[C@@H]3CCC4=CC(=O)C=C[C@]4(C)[C@H]3[C@@H](O)C[C@@]21C`: the outcome was inactive. The same measure, in the same setting: the value for `CCCCCCCCCCCCCCCC(=O)OC[C@H](O)[C@H]1OC(=O)C(O)=C1O` was “inactive”.

As to `NNc1nc(-c2ccc(N)cc2)cs1`, the call was inactive. As for `CC(NN)c1ccccc1` (stereo not given), the call was inactive. Same read-out and setting: as for `O=C(Oc1ccccc1)c1ccccc1C(=O)Oc1ccccc1`, the entry is “inactive”; as for `O=C1c2ccccc2Cc2ccccc21`, “inactive”. Consider `CCOC(=O)/C=C(C)/C=C/C=C(C)/C=C/c1c(C)cc(OC)c(C)c1C`, for which the call was inactive.

Consider `O=C(Nc1ccc(Oc2ccc(Cl)cc2)c(Cl)c1)c1cc(I)cc(I)c1O`, for which the compound was called inactive. The same measure, in the same setting: the value for `O=C(N/N=C/c1ccccc1O)c1ccncc1` was “inactive”. Regarding `COc1c(C)c2c(c(O)c1C/C=C(\C)CCC(=O)O)C(=O)OC2`, the fluorescence, % of fluorescein is -0.0651% [at 18.6 µM]. As for `CCC(C)Nc1ccc(NC(C)CC)cc1` (stereo not given), the compound was called inactive. Turning to `Cc1[nH]nc2c1N=C(c1ccccc1Cl)c1cc([N+](=O)[O-])ccc1N2`, the result was inactive.

For `S=c1[nH]c2ccccc2s1`, the compound was called inactive.

In the case of `Cc1cc(N)c(S(=O)(=O)O)cc1Cl`, the compound was classed as inactive. Still for that read-out and setting: the value for `CCc1oc2ccccc2c1C(=O)c1cc(Br)c(O)c(Br)c1` was “inactive”. The same measure, in the same setting: the value for `C[C@]12CCC(=O)C=C1CC[C@@H]1[C@@H]2[C@@H](O)C[C@@]2(C)[C@H]1CC[C@]2(O)C(=O)COC(=O)CCC(=O)O` was “inactive”; that for `CCN1/C(=C/C=C/c2sc3ccccc3[n+]2CC)Sc2ccccc21` was “inactive”.

For the compound `C[C@H](CCC(=O)O)[C@H]1CC[C@H]2[C@@H]3CC[C@@H]4C[C@H](O)CC[C@]4(C)[C@H]3CC[C@]12C`, the call was inactive.

As to `C[n+]1cc2c3c(ccc2c2ccc4cc5c(cc4c21)OCO5)OCO3`, the call was inactive. On to `CN(C)[C@@H]1C(=O)C(C(N)=O)=C(O)[C@@]2(O)C(=O)C3=C(O)c4c(O)ccc(Cl)c4[C@@H](O)[C@H]3C[C@@H]12`, for which the result was inactive.

On to `NC(=O)NS(=O)(=O)c1ccc(N)cc1`, for which the outcome was inactive. For the compound `O=c1cc(-c2ccc(O)cc2)oc2cc(O)cc(O)c12`, the call was inactive. Take `Fc1ccc([C@@H]2CCNC[C@H]2COc2ccc3c(c2)OCO3)cc1`: the compound was called inactive. Take `CCCN(CCC)C(=O)C(CCC(=O)OCCCN1CCN(CCOC(=O)Cc2c(C)n(C(=O)c3ccc(Cl)cc3)c3ccc(OC)cc23)CC1)NC(=O)c1ccccc1` (stereo not given): the result was inactive. `CCCCCCCCCCCCCCCC[N+](C)(C)CCN(Cc1ccc(OC)cc1)c1ncccn1`: the fluorescence, % of fluorescein is -0.0029% [at 18.6 µM]. As to `CCc1cc(Cc2cc(CC)cc(C(C)(C)C)c2O)c(O)c(C(C)(C)C)c1`, the call was inactive. On the same count and under the same terms, the value for `CC(C)(C)NC(=O)[C@@H]1C[C@@H]2CCCC[C@@H]2CN1C[C@@H](O)[C@H](Cc1ccccc1)NC(=O)[C@H](CC(N)=O)NC(=O)c1ccc2ccccc2n1` was “inactive”. Still for that read-out and setting: as for `CCc1cc(SCc2sc(-c3ccc(C(F)(F)F)cc3)nc2CN2CCN(c3ccc(OC)cc3)CC2)ccc1OCC(=O)O`, the entry is “inactive”; as for `O=C1CCCc2c1cc1ccc3cccc4ccc2c1c34`, “inactive”.

`CN1CCC(Nc2ncc3ncnc(Nc4ccc(F)c(Cl)c4)c3n2)CC1`: the compound was called inactive.

In the case of `O=C1Cc2cc(CCN3CCN(c4nsc5ccccc45)CC3)c(Cl)cc2N1`, the compound was called inactive.

On to `CC(C)OC(=O)c1cc2c(OCC(O)CNC(C)(C)C)cccc2[nH]1` (stereo not given), for which the compound was called inactive. For `ON=C1CCCC1`, the call was inactive. Regarding `O=c1cccccc1O`, the compound was called inactive. Turning to `CC(=O)OCC(C)OC(C)=O` (stereo not given), the compound was called inactive. Same read-out and setting: as for `C[C@@H](NCCCc1cccc(C(F)(F)F)c1)c1cccc2ccccc12`, the entry is “inactive”; as for `CCCCCCCCS(=O)C(C)Cc1ccc2c(c1)OCO2` (stereo not given), “inactive”; as for `O=Cc1cc(O)ccc1Br`, “inactive”.

The values above are taken from PubChem BioAssay (Tox21).
